The text below walks through data of PubChem BioAssay.

Unmarked numbers belong to inactive results. Calls of active or inactive are those of the source.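 Rule for the calls, unless noted: active = inhibition above 50%; inactive = the rest.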

The nature of one test: antimalarial activity against Dd2 strain (AID 2302;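 active = growth inhibition above 50% at the single 2 µM test dose, taken to imply half-maximal potency below 2 µM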;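 note: 0% = DMSO untreated growth and 100% = chloroquine plus artemisinin killed control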). The settings on record: P. falciparum Dd2 in RBCs, LDH growth readout, 72 h; at 2 µM; hits give high values.
For the compound `Cc1cccc2[nH]c(-c3cccc(-c4cccc(NC(=O)Nc5ccc(Cl)cc5)c4)c3)nc12`, the growth inhibition is 94% (active).

For the compound `CC(C)(C)c1ccc(CNC(=O)c2cc(CNC3CCNC3)ccc2O)cc1` (configuration not stated), the growth inhibition was 1%.

For the compound `Cc1cc(NC(=O)c2cccs2)ccc1OC1CCN(Cc2ccccc2)CC1`, the growth inhibition was 91% (active).

Take `CCOc1c(CNCCCNc2nc3ccccc3[nH]2)cc(I)cc1OC`: the growth inhibition was 4%.

With `Cc1ncccc1-c1cccc2c(NC(=O)Nc3ccc4nccc(N5CCN(C)CC5)c4c3)cccc12`, the growth inhibition was 96% (active).

Take `COc1cc(CNCCC(C)C)ccc1OCc1cccc(COc2ccc(CNCCC(C)C)cc2OC)c1`: the growth inhibition was 20%.

Turning to `O=C(Cc1ccc(Cl)cc1)NC1CCN(c2ccnc3cc(Cl)ccc23)C1` (configuration not stated), the growth inhibition is 99% (active).

For `Cn1nccc1C(=O)NCCNCc1cccc(-c2ccc(-c3nc4ccc(C(F)(F)F)cc4[nH]3)s2)c1`, the growth inhibition is 99% (active).

As to `CCNc1cc(C)nc(Nc2ccc(NC(=O)c3ccccc3)cc2)n1`, the growth inhibition was 63% (active).

Take `CCCn1cnc2cc(C(=O)Nc3ccc(-c4cccc(CN(C)C)c4)cc3)ccc2c1=O`: the growth inhibition was 6%.

For the compound `c1ccc(COc2ccccc2COc2ccccc2-c2ccc3cccnc3n2)cc1`, the growth inhibition was 95% (active).

Regarding `COc1ccc2c(ccc3c2ncc2c(=O)n(-c4ccccc4)[nH]c23)c1`, the growth inhibition is 92% (active).

In the case of `O=C(Nc1ccc(-c2nc3ccccc3[nH]2)cc1)c1cnc(Cl)c(Cl)c1`, the growth inhibition is 95% (active).

As for `Nc1c(Cl)cc(C(O)CNCCCCCOCCc2ccccc2)cc1C(F)(F)F` (configuration not stated), the growth inhibition was 96% (active).

In the case of `CON(C)C(=O)[C@@H](CCCCNC(=O)OCc1ccccc1)NC(=O)OC(C)(C)C`, the growth inhibition was -1%.

Regarding `CC(C)(C)C1CC(=O)C[C@@H]2C(=O)N(c3ccc(Br)cc3)C(=O)[C@H]12` (some centres not stated), the growth inhibition is 7%.

As for `CC1(C)CCCC(=Cc2ccc(Br)cc2)C1(O)Cn1ccnc1` (configuration not stated), the growth inhibition was 69% (active).

Regarding `O=C(NCC1CC1)C1Cc2c([nH]c3ccc(Br)cc23)C2(CCN(CCc3ccccc3)CC2)N1` (configuration not stated), the growth inhibition is 25%.

As for `CCc1cn2c3c(cc(C(=O)N[C@@H](Cc4cc(F)cc(F)c4)[C@H](O)CNC4CCCCC4)cc13)N(C)S(=O)(=O)CC2`, the growth inhibition is 99% (active).

Turning to `CC(CNC1CCN(CCn2c(=O)ccc3ccc(F)cc32)CC1)c1ccccc1` (configuration not stated), the growth inhibition was 4%.

`CC(CCCCOCCc1ccccc1)NCC(O)c1cc(Cl)c(N)c(Cl)c1` (configuration not stated): the growth inhibition is 95% (active).

Take `Cc1cc(N)c2cc(NC(=O)c3cccc(C(=O)Nc4ccc5nc(C)cc(N)c5c4)c3)ccc2n1`: the growth inhibition is 92% (active).

On to `O=C(/C=C/c1ccc(Cl)c(Cl)c1)NCCCCCN1CCC(C(=O)Nc2ccc(Cl)c(Cl)c2)CC1`, for which the growth inhibition was 0%.

Regarding `NCC1CCCN1Cc1ccc(-c2cccc(-c3nc4ccc(C(F)(F)F)cc4[nH]3)c2)cc1` (configuration not stated), the growth inhibition was 97% (active).

In the case of `COc1ccc(-c2nc(-c3ccc([N+](=O)[O-])cc3)no2)cc1OC`, the growth inhibition was -5%.

Regarding `CC(C)C[C@@H](/C=N/N1CCOC1=O)NC(=O)[C@H](CC(C)C)NC(=O)c1ccc(F)cc1`, the growth inhibition is 72% (active).

Consider `Cc1nc2ccc3ccc(CNc4ccc5c(c4)CN([C@H](CCC(=O)O)C(=O)O)C5=O)cc3c2c(=O)[nH]1`, for which the growth inhibition is 90% (active).

The nature of the next test: HepG2 cytotoxicity, primary screen, cytotoxicity control for P. falciparum antimalarial project, cell-based, ATP luminescence (AID 2303).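 Note: 0% = DMSO wells and 100% = digitonin-killed cells.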 The settings on record: HepG2 viability, 24-48 h, at 10 µM, hits give high values.
One may read the inhibition as the change of the read-out against control, counted positive when it falls. `Cc1cc(N(C)CCCN(C)C)nc(Nc2ccc(Br)cc2)n1`: the inhibition was 4%.

With `Cc1noc(C)c1-c1cccc(CNCc2cccc(-c3ccc(-c4nc5ccc(C(F)(F)F)cc5[nH]4)s3)c2)c1`, the inhibition was 23%.

`CN(C(=O)C1(c2ccc(Cl)cc2)CC1)C1CCN(CCCCCNC(=O)/C=C/c2ccc(Cl)c(Cl)c2)CC1`: the inhibition is 91% (active).

Regarding `Cc1cc(N[C@@H](CC(C)C)C(=O)Nc2ccccc2)nc(NCC2CCCCC2)n1`, the inhibition was 8%.

As for `Nc1c2c(nc3ccc(NC(=O)CCCCCCc4ccccc4)cc13)CCCC2`, the inhibition is 100% (active).

For `O=C(/C=C/c1ccccc1Cl)NC1CCC(CN2CCC(c3c[nH]c4ccncc34)CC2)CC1` (configuration not stated), the inhibition was 19%.

As for `Cc1ccc(Cn2nc(Cl)c(N3CCCNCC3)cc2=O)cc1NC(=O)Nc1ccc(-c2ccccc2)cc1`, the inhibition is 90% (active).

`COc1c(C2CCN(CCCCNC(=O)c3ccc(NC(=O)c4ccc(C#N)cc4)cc3)CC2)ccc2c1CCCC2`: the inhibition was 81% (active).

Regarding `O=S(=O)(NCCN1CCCC1)c1ccc(-c2ccc(CNCc3ccc(F)cc3)cc2)s1`, the inhibition was 42%.

Regarding `CCN(c1ccccc1)S(=O)(=O)c1ccc(OC)c(NC(=O)c2cccc(C(F)(F)F)c2)c1`, the inhibition is 9%.

Consider `O=C(Nc1cccc(C(F)(F)F)c1)c1ccc(S(=O)(=O)NCC2CCN(CC3CCCCC3)CC2)cc1`, for which the inhibition was 24%.

`Cc1cc(N(C)C2CCN(CC3CCCCC3)C2)nc(Nc2ccc(Br)cc2)n1` (configuration not stated): the inhibition was 14%.

`CC(=O)Nc1ccc(OCCCCN(Cc2ccccc2C(F)(F)F)c2ccc(C#N)c(C(F)(F)F)c2)cc1`: the inhibition was -3%.

As for `Cc1cccc2[nH]c(-c3cccc(-c4cccc(NC(=O)Nc5ccc(Cl)cc5)c4)c3)nc12`, the inhibition is 23%.

As to `CC(C)(C)c1ccc(CNC(=O)c2cc(CNC3CCNC3)ccc2O)cc1` (configuration not stated), the inhibition is 0%.

With `Cc1cc(NC(=O)c2cccs2)ccc1OC1CCN(Cc2ccccc2)CC1`, the inhibition was 10%.

For the compound `CCOc1c(CNCCCNc2nc3ccccc3[nH]2)cc(I)cc1OC`, the inhibition was 42%.

Consider `Cc1ncccc1-c1cccc2c(NC(=O)Nc3ccc4nccc(N5CCN(C)CC5)c4c3)cccc12`, for which the inhibition is 19%.

Turning to `COc1cc(CNCCC(C)C)ccc1OCc1cccc(COc2ccc(CNCCC(C)C)cc2OC)c1`, the inhibition is 97% (active).

On to `O=C(Cc1ccc(Cl)cc1)NC1CCN(c2ccnc3cc(Cl)ccc23)C1` (configuration not stated), for which the inhibition was 13%.

As to `Cn1nccc1C(=O)NCCNCc1cccc(-c2ccc(-c3nc4ccc(C(F)(F)F)cc4[nH]3)s2)c1`, the inhibition is 36%.

`CCNc1cc(C)nc(Nc2ccc(NC(=O)c3ccccc3)cc2)n1`: the inhibition is 41%.

For the compound `CCCn1cnc2cc(C(=O)Nc3ccc(-c4cccc(CN(C)C)c4)cc3)ccc2c1=O`, the inhibition was 26%.

On to `c1ccc(COc2ccccc2COc2ccccc2-c2ccc3cccnc3n2)cc1`, for which the inhibition is -6%.

For `COc1ccc2c(ccc3c2ncc2c(=O)n(-c4ccccc4)[nH]c23)c1`, the inhibition was -2%.

For `O=C(Nc1ccc(-c2nc3ccccc3[nH]2)cc1)c1cnc(Cl)c(Cl)c1`, the inhibition is 11%.

As to `Nc1c(Cl)cc(C(O)CNCCCCCOCCc2ccccc2)cc1C(F)(F)F` (configuration not stated), the inhibition was 3%.

On to `CON(C)C(=O)[C@@H](CCCCNC(=O)OCc1ccccc1)NC(=O)OC(C)(C)C`, for which the inhibition is 5%.

Turning to `CC(C)(C)C1CC(=O)C[C@@H]2C(=O)N(c3ccc(Br)cc3)C(=O)[C@H]12` (some centres not stated), the inhibition is -2%.

For `CC1(C)CCCC(=Cc2ccc(Br)cc2)C1(O)Cn1ccnc1` (configuration not stated), the inhibition is 7%.

In the case of `O=C(NCC1CC1)C1Cc2c([nH]c3ccc(Br)cc23)C2(CCN(CCc3ccccc3)CC2)N1` (configuration not stated), the inhibition was 14%.

For `CCc1cn2c3c(cc(C(=O)N[C@@H](Cc4cc(F)cc(F)c4)[C@H](O)CNC4CCCCC4)cc13)N(C)S(=O)(=O)CC2`, the inhibition was 9%.

With `CC(CNC1CCN(CCn2c(=O)ccc3ccc(F)cc32)CC1)c1ccccc1` (configuration not stated), the inhibition is -12%.

Consider `CC(CCCCOCCc1ccccc1)NCC(O)c1cc(Cl)c(N)c(Cl)c1` (configuration not stated), for which the inhibition is -5%.

Consider `Cc1cc(N)c2cc(NC(=O)c3cccc(C(=O)Nc4ccc5nc(C)cc(N)c5c4)c3)ccc2n1`, for which the inhibition was 9%.

In the case of `O=C(/C=C/c1ccc(Cl)c(Cl)c1)NCCCCCN1CCC(C(=O)Nc2ccc(Cl)c(Cl)c2)CC1`, the inhibition is 73% (active).

As to `NCC1CCCN1Cc1ccc(-c2cccc(-c3nc4ccc(C(F)(F)F)cc4[nH]3)c2)cc1` (configuration not stated), the inhibition is 24%.

In the case of `COc1ccc(-c2nc(-c3ccc([N+](=O)[O-])cc3)no2)cc1OC`, the inhibition is 14%.

With `CC(C)C[C@@H](/C=N/N1CCOC1=O)NC(=O)[C@H](CC(C)C)NC(=O)c1ccc(F)cc1`, the inhibition was 1%.

In the case of `Cc1nc2ccc3ccc(CNc4ccc5c(c4)CN([C@H](CCC(=O)O)C(=O)O)C5=O)cc3c2c(=O)[nH]1`, the inhibition was 38%.
